High-throughput results: PubChem, several laboratories
Rows were chosen to be rich in hits. Some 1.2% of all compounds tested hit in one or more screens of this group.
bovine MsrA act = bovine MsrA enzyme activators, primary screen, biochemical, absorbance, HTS; Methionine sulfoxide reductase A (Bos taurus); purified bovine MsrA, absorbance read-out; activation, % at 10.6 µM; actives 0.3% (n = 360,000); AID 602163, 2012; in the data active means activation above about 7.5%;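 further: 0% = vehicle and 100% = reference activator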
GC-A act = GC-A stimulated cGMP production enhancers – HEK293 GC-A cells, cGMP TR-FRET, EC30 ANP, primary screen. Atrial natriuretic peptide receptor 1 (Homo sapiens), P16066. 0% at EC30 ANP, 100% saturating ANP. activation, % at 10 µM. actives 0.14% (n = 370,000); in the data active means activation above about 40%
MsrA inhibitor = bovine MsrA enzyme inhibitors, primary screen, biochemical, absorbance, HTS; Methionine sulfoxide reductase A (Bos taurus); purified bovine MsrA, absorbance read-out; inhibition, % at 15.5 µM; actives 0.75% (n = 360,000);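 further: 0% = vehicle wells with enzyme and 100% = reference inhibitor wells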
GC-B act = human GC-B receptor activators, primary screen, HEK293 GC-B cells, cGMP TR-FRET, EC30 CNP | Atrial natriuretic peptide receptor 2 (Homo sapiens), P20594 | 0% at EC30 CNP, 100% saturating CNP | activation, % at 10 µM | actives 0.11% (n = 370,000) | AID 1920062, 2024;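 active means activation at 10 µM reaching about 35% in either raw or pattern-adjusted values, limit read from the data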
Target sequence (P20594 whole entry, looked up): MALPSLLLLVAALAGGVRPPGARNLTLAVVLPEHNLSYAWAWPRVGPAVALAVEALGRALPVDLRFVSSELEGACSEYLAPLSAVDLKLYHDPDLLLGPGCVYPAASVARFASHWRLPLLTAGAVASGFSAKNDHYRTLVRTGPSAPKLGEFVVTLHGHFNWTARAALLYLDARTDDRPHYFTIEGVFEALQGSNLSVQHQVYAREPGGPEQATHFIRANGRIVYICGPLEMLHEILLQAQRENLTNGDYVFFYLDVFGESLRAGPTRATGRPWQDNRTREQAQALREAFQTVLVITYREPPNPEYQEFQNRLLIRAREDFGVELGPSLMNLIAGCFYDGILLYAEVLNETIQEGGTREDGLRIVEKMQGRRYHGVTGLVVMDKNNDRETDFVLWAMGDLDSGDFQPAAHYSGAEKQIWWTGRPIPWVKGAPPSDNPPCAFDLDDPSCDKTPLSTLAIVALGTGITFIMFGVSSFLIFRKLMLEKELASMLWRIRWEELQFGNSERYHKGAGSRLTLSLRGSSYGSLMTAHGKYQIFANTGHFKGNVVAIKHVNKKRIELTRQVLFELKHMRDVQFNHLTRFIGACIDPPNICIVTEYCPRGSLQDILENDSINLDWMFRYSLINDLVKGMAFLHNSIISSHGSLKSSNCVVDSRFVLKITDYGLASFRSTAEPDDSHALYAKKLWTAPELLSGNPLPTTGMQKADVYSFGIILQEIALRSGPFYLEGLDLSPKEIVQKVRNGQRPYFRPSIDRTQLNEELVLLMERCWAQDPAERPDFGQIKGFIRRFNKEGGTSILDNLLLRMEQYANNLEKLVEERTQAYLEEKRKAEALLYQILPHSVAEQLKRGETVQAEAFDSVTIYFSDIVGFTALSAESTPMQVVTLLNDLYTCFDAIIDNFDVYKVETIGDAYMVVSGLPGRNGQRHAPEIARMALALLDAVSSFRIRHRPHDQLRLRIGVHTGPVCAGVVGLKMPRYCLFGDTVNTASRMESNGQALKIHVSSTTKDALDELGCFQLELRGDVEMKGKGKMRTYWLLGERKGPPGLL
MsrA conf = bovine MsrA inhibitors, retest, confirmation, biochemical, absorbance, HTS; shares compounds with MsrA inhibitor; AID 651822, 2012; purified bovine MsrA, absorbance read-out; actives 41% (n = 2,300); inhibition, % at 15.5 µM;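 further: coupled to thioredoxin reductase with NADPH and selenocystamine and DMSO as substrate; 0% = vehicle only and 100% = full effect of reference inhibitor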
An asterisk follows results filed as active. Unless noted, no stated cut-off is given here; in the data, active means inhibition above about 4.5%; inactive means the rest.

How did O=C(CCn1nnc(-c2cccs2)n1)N1CCCCC1 do in these assays?
GC-A act: 2; GC-B act: -3

How did O=C(O)c1cccc(Nc2nc(C(F)(F)F)nc3ccccc23)c1 do in these assays?
bovine MsrA act: -7; GC-A act: 2; MsrA inhibitor: 4.7*; GC-B act: 1; MsrA conf: 2

How did O=c1ccc(-c2ccc([N+](=O)[O-])cc2)nn1-c1ccccc1 do in these assays?
bovine MsrA act: -3; GC-A act: -4; MsrA inhibitor: 0; GC-B act: -4

How did CN(C(=O)c1cccc(NC(=O)Cc2ccc(NC(=O)C3CCN(C(=O)c4ccccc4)CC3)cc2)c1)C1CC1 do in these assays?
bovine MsrA act: -1; GC-A act: 0; MsrA inhibitor: -1; GC-B act: 1

How did COc1cc(/C=N/NC(=O)c2cccc(C(=O)N/N=C/c3ccc(O)c(OC)c3)n2)ccc1O do in these assays?
bovine MsrA act: -3; GC-A act: -9; MsrA inhibitor: 6.6*; GC-B act: -2; MsrA conf: 3

Results for CC(C)NC(=O)C1CCN(c2cncnc2)CC1 ?
GC-A act: 5; GC-B act: 3

Results for O=S(=O)(O)c1ccc(N2N=C(c3ccccc3)CC2c2ccccc2)cc1 (configuration not stated) ?
bovine MsrA act: -5; GC-A act: 11; MsrA inhibitor: 5.8*; GC-B act: 3; MsrA conf: 3

How did CCOc1cc(/C=N\NC(=O)c2c(C)nc3ccccn23)ccc1O do in these assays?
bovine MsrA act: -6; GC-A act: -6; MsrA inhibitor: 5.6*; GC-B act: 1; MsrA conf: 4.9*

What do the screens show for `CCCSc1nc(N2CCOCC2)c2c(c1C#N)CCCC2`?
bovine MsrA act: -4; GC-A act: -28; MsrA inhibitor: 13*; GC-B act: -23; MsrA conf: 11*

How did CCCCN1CC[C@H](C)Oc2cc(Br)ccc2S1(=O)=O do in these assays?
GC-A act: -9; GC-B act: -3

Results for CCCC(C)C(=O)NC1CCCCN(Cc2ccc(C)cc2)C1=O (configuration not stated) ?
GC-A act: 5; GC-B act: 6

How did O=C1CCC(=O)N1c1nc2nc(-c3ccccc3)cc(-c3ccccc3)n2n1 do in these assays?
bovine MsrA act: -8; GC-A act: -9; MsrA inhibitor: 4.7*; GC-B act: -3; MsrA conf: 2

What do the screens show for `CNc1ccc(/C=C(\CCC(=O)O)c2nc3ccccc3s2)cc1[N+](=O)[O-]`?
bovine MsrA act: -6; GC-A act: -5; MsrA inhibitor: 4.8*; GC-B act: -5; MsrA conf: 5.4*

How did O=C(N/N=C/c1ccc([N+](=O)[O-])cc1)c1ccc(NS(=O)(=O)c2cccs2)cc1 do in these assays?
bovine MsrA act: -4; GC-A act: -2; MsrA inhibitor: 5.4*; GC-B act: -9; MsrA conf: 6.3*

How did Cc1c(C(=O)O)cccc1-n1c(C)cc(/C=C(/C#N)C(=O)NCc2ccccc2)c1C do in these assays?
bovine MsrA act: -3; GC-A act: -3; MsrA inhibitor: 4; GC-B act: 0

Results for N#Cc1ccccc1CSc1nnc(-c2ccncc2)o1 ?
bovine MsrA act: -8

What do the screens show for `Fc1ccccc1Nc1nc2ccccc2n2nnnc12`?
bovine MsrA act: -4; GC-A act: -5; MsrA inhibitor: 11*; GC-B act: -12; MsrA conf: 7.3*

What do the screens show for `O=C(O)CC1S/C(=N/N=C/c2ccc([N+](=O)[O-])cc2)N(c2ccc(O)cc2)C1=O` (configuration not stated)?
bovine MsrA act: -4; GC-A act: -1; MsrA inhibitor: 6.8*; GC-B act: -3; MsrA conf: 3

How did O=C1CN(C(=O)c2ccccc2)C(c2ccccc2)c2cc(F)ccc2N1 (configuration not stated) do in these assays?
bovine MsrA act: -3; GC-A act: -3; MsrA inhibitor: 3; GC-B act: -2

Results for COc1ccc2c3c([nH]c2c1)[C@]1(NCC3)C(=O)N(C)c2ccc(Cl)cc21 ?
GC-A act: -7; GC-B act: -5

Results for CCN(CC)CCNc1nc(-c2ccco2)c2c(c1C#N)CC(C)(C)OC2 ?
bovine MsrA act: -2; GC-A act: 0; MsrA inhibitor: 2; GC-B act: -3

How did O=C(CSC(=S)N1CCCC1)N/N=C/c1c(O)[nH]c(=S)[nH]c1=O do in these assays?
bovine MsrA act: -1; GC-A act: -2; MsrA inhibitor: 5.2*; GC-B act: -1; MsrA conf: 5.2*

What do the screens show for `CC(C)(C)NC(=O)c1nn2c(C(F)(F)F)cc(-c3ccccc3)nc2c1Br`?
bovine MsrA act: -2; GC-A act: 2; MsrA inhibitor: 0; GC-B act: 4

What do the screens show for `O=C(Nc1ccc(F)cc1)OCc1cn(Cc2ccccc2C(F)(F)F)nn1`?
GC-A act: -1; GC-B act: 8

Results for COc1cc(/C=N/NC(=O)C(=O)Nc2ccccn2)ccc1O ?
bovine MsrA act: -4; GC-A act: -5; MsrA inhibitor: 5.3*; GC-B act: -2; MsrA conf: 5.0*

How did Cc1ccsc1/C=C1\SC(N)=NC1=O do in these assays?
bovine MsrA act: -8; GC-A act: 10; MsrA inhibitor: 5.0*; GC-B act: -7; MsrA conf: 4

Results for O=C(Nc1ccc(N2CCOCC2)cc1N1CCOCC1)c1cccs1 ?
bovine MsrA act: -4; GC-A act: 5; MsrA inhibitor: 1; GC-B act: -1

What do the screens show for `Nn1c(SCC(=O)N2c3ccccc3Sc3ccc(Cl)cc32)nnc1-c1n[nH]c2c1CCC2`?
GC-A act: -21; GC-B act: -19

Results for COc1ccc(Cn2c(/C=C/c3ccccc3)nc3ccccc32)cc1 ?
bovine MsrA act: -4; GC-A act: 37; MsrA inhibitor: 2; GC-B act: 29

Results for CCc1c(C)nc2ncnn2c1Nc1ccc(C(C)=O)cc1 ?
bovine MsrA act: -4; GC-A act: 1; MsrA inhibitor: 5.3*; GC-B act: 3; MsrA conf: 4

How did CC(=O)CC[C@H]1CC[C@]2(CCCN(C(=O)c3ccccc3)C2)O1 do in these assays?
GC-A act: 1; GC-B act: 9

How did CCOC(=O)C(/C=C(\C#N)C(=O)OCC)=C(/N)N1CCN(c2ccc(OC)cc2)CC1 do in these assays?
bovine MsrA act: -9; GC-A act: -3; MsrA inhibitor: 5.9*; GC-B act: -5; MsrA conf: 8.2*

What do the screens show for `CC1(C)CC(=O)C=C(Nc2ccc(C(=O)O)cc2)C1`?
bovine MsrA act: -4; GC-A act: 2; MsrA inhibitor: 7.0*; GC-B act: 0; MsrA conf: 3

How did Cc1cc2oc(=O)cc(-c3cc4ccccc4o3)c2cc1O do in these assays?
bovine MsrA act: -4; GC-A act: 5; MsrA inhibitor: 6.5*; GC-B act: 0; MsrA conf: 4
